# Experiments:
# Assay in all cases: yeast three-hybrid, YBZ-1, SC-Leu-His + 0.5 mM 3-AT, 4 days
# Settings in all cases: tags: N-Gal4 AD-HA kept; label: inside an RPR1-promoter hybrid RNA with tandem MS2 sites; ssRNA
# PUM1 PUF domain R2-KRA = PUM1 PUF domain R2-KRA (Homo sapiens, UniProt Q14671 828-1176, N899K;Y900R;Q903A)
# In short: (§1)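 Sequencing with Illumina followed PCR amplification of the repeat regions from transformants grown four days on SC-Leu (input) or SC-Leu-His + 0.5 mM 3-AT (selection). The transformants were strain YBZ-1 with a LexA–MS2 coat fusion and a HIS3 reporter, carrying Pumilio-1 PUF domain libraries and matching RNA elements. The interaction score is the log change in variant frequency from input to selection, computed in log2 with a pseudocount of 1 for absent variants.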
# PUM1 PUF domain R1-MWR = PUM1 PUF domain R1-MWR (Homo sapiens, UniProt Q14671 828-1176, S863M;R864W;Q867R)
# In short: as §1
# PUM1 PUF domain R5-KRN = PUM1 PUF domain R5-KRN (Homo sapiens, UniProt Q14671 828-1176, C1007K;Q1011N)
# In short: as §1
# PUM1 PUF domain R5-STR = PUM1 PUF domain R5-STR (Homo sapiens, UniProt Q14671 828-1176, C1007S;R1008T;Q1011R)
# In short: as §1
# PUM1 PUF domain R3-FRA = PUM1 PUF domain R3-FRA (Homo sapiens, UniProt Q14671 828-1176, C935F;Q939A)
# In short: as §1
# PUM1 PUF domain R4-MNA = PUM1 PUF domain R4-MNA (Homo sapiens, UniProt Q14671 828-1176, N971M;H972N;Q975A)
# In short: as §1
# PUM1 PUF domain R8-QYG = PUM1 PUF domain R8-QYG (Homo sapiens, UniProt Q14671 828-1176, N1122Q;Q1126G)
# In short: as §1
# PUM1 PUF domain R3-PHL = PUM1 PUF domain R3-PHL (Homo sapiens, UniProt Q14671 828-1176, C935P;R936H;Q939L)
# In short: as §1
# PUM1 PUF domain R2-LWL = PUM1 PUF domain R2-LWL (Homo sapiens, UniProt Q14671 828-1176, N899L;Y900W;Q903L)
# In short: as §1
# PUM1 PUF domain R5-AFF = PUM1 PUF domain R5-AFF (Homo sapiens, UniProt Q14671 828-1176, C1007A;R1008F;Q1011F)
# In short: as §1
sequence,measurement,setting,value
GGCUAGAACUAGUGGAUCCCCCGGCGCCCGGCGGCUCGAGCCCGGGUAAGUGUAAAGAGUCUGCAUGCCGCCGGGCGCCAUGCCUGCAGGUCGACUCUAGAAAACAUG,binding signal,PUM1 PUF domain R2-KRA,4.63 log2 enrichment (interaction score)
GGCUAGAACUAGUGGAUCCCCCGGCGCCCGGCGGCUCGAGCCCGGGUAAGUGUAAAUUGUCUGCAUGCCGCCGGGCGCCAUGCCUGCAGGUCGACUCUAGAAAACAUG,binding signal,PUM1 PUF domain R1-MWR,3.06 log2 enrichment (interaction score)
GGCUAGAACUAGUGGAUCCCCCGGCGCCCGGCGGCUCGAGCCCGGGUAAGUGUCAAUAGUCUGCAUGCCGCCGGGCGCCAUGCCUGCAGGUCGACUCUAGAAAACAUG,binding signal,PUM1 PUF domain R5-KRN,4.24 log2 enrichment (interaction score)
same,binding signal,PUM1 PUF domain R5-STR,5.88 log2 enrichment (interaction score)
GGCUAGAACUAGUGGAUCCCCCGGCGCCCGGCGGCUCGAGCCCGGGUAAGUGUAAGUAGUCUGCAUGCCGCCGGGCGCCAUGCCUGCAGGUCGACUCUAGAAAACAUG,binding signal,PUM1 PUF domain R3-FRA,5.49 log2 enrichment (interaction score)
GGCUAGAACUAGUGGAUCCCCCGGCGCCCGGCGGCUCGAGCCCGGGUAAGUGUAUAUAGUCUGCAUGCCGCCGGGCGCCAUGCCUGCAGGUCGACUCUAGAAAACAUG,binding signal,PUM1 PUF domain R4-MNA,4.12 log2 enrichment (interaction score)
GGCUAGAACUAGUGGAUCCCCCGGCGCCCGGCGGCUCGAGCCCGGGUAAGUGUAAAUCGUCUGCAUGCCGCCGGGCGCCAUGCCUGCAGGUCGACUCUAGAAAACAUG,binding signal,PUM1 PUF domain R1-MWR,3.03 log2 enrichment (interaction score)
GGCUAGAACUAGUGGAUCCCCCGGCGCCCGGCGGCUCGAGCCCGGGUAAGCGUAAAUAGUCUGCAUGCCGCCGGGCGCCAUGCCUGCAGGUCGACUCUAGAAAACAUG,binding signal,PUM1 PUF domain R8-QYG,3.1 log2 enrichment (interaction score)
GGCUAGAACUAGUGGAUCCCCCGGCGCCCGGCGGCUCGAGCCCGGGUAAGUGUAAUUAGUCUGCAUGCCGCCGGGCGCCAUGCCUGCAGGUCGACUCUAGAAAACAUG,binding signal,PUM1 PUF domain R3-FRA,1.3 log2 enrichment (interaction score)
same,binding signal,PUM1 PUF domain R3-PHL,4.16 log2 enrichment (interaction score)
GGCUAGAACUAGUGGAUCCCCCGGCGCCCGGCGGCUCGAGCCCGGGUAAGUGUAAAAAGUCUGCAUGCCGCCGGGCGCCAUGCCUGCAGGUCGACUCUAGAAAACAUG,binding signal,PUM1 PUF domain R2-LWL,6.07 log2 enrichment (interaction score)
GGCUAGAACUAGUGGAUCCCCCGGCGCCCGGCGGCUCGAGCCCGGGUAAGUGUAAAUAGUCUGCAUGCCGCCGGGCGCCAUGCCUGCAGGUCGACUCUAGAAAACAUG,binding signal,PUM1 PUF domain R2-LWL,1.87 log2 enrichment (interaction score)
same,binding signal,PUM1 PUF domain R8-QYG,3.24 log2 enrichment (interaction score)
same,binding signal,PUM1 PUF domain R5-STR,1.08 log2 enrichment (interaction score)
same,binding signal,PUM1 PUF domain R5-AFF,2.83 log2 enrichment (interaction score)

# — paper PMC8384837, “Expanding the binding specificity for RNA recognition by a PUF domain”
